FXN GAA850 act: frataxin GAA850 promoter activation | HEK293 lucGAA850 FXN promoter luciferase reporter, 24 h; percent of 10 µM SAHA response | activation, % at 6 µM | actives 0.56% (n = 360,000) | AID 540364;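 active = activation above the average of all compounds screened plus 3 SD, cutoff fixed separately per campaign, cut at about 7.5% in these data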
DAX1 inh: inhibits human nuclear receptor DAX1; P51843; HEK293 Gal4-DAX1 luciferase reporter, luminescence; inhibition, % at 6.75 µM; actives 0.99% (n = 340,000);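 active = inhibition above the mean over all tested compounds plus 3 SD, cut at about 4.2% in these data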;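 note: inhibition shows as a rise in luminescence from relieved DAX1 repression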
Target sequence (P51843 207-470 limits assumed): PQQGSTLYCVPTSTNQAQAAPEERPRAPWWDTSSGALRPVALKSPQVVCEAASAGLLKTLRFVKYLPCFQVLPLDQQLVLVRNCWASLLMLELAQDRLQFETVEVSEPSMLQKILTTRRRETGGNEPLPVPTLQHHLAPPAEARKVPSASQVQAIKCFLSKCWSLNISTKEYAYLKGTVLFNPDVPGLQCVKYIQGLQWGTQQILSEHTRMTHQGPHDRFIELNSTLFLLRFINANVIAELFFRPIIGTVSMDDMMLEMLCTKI
AHR act: human AHR activation. actives 2.5% (n = 320,000). P35869. AHR-responsive luciferase reporter cells, luminescence. activation, % at 5 µM; in the data active = activation above about 47%
HSF-1 act: increases HSF-1 driven luciferase reporter signal | activation, % at 9 µM | actives 1.7% (n = 300,000) | NIH3T3-HGL HSF-1 luciferase reporter, MG132, 8 h; 100% = twice DMSO control signal;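 active = mean replicate activation of at least 50% with a set share of replicates each reaching 50%; inconclusive = only one of those two conditions met; inactive = mean below 50% and too few replicates reaching it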
HSF1 inh: HSF1 inhibition. NIH3T3-HGL HSE-luciferase, MG132-induced, luminescence 8 h; active compounds read low. activity change, negative = inhibition, % at 7.5 µM (by protocol). actives 0.77% (n = 300,000);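 active = more than half of replicate wells show activity change below -50%, luminescence cut by over half; inconclusive = some wells, but at most half, below -50%; inactive = no replicate well below -50%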;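 note: luciferase reports HSF-1 transcriptional activity via heat shock element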
Large screens that a line does not name were inactive. Hits are enriched below; roughly 5.4% of the tested compounds scored in any of these assays.

CCCC(=O)N1CCCC(c2nc(-c3cccc(OC)c3)no2)C1 (centres undefined)	DAX1 inh 4.7
Cc1ccc2nc(-c3ccc(NC(=O)COC(=O)c4ccc(Br)o4)cc3)sc2c1	DAX1 inh 5.7 (no result: HSF-1 act, HSF1 inh)
COc1cc(-c2cc(-c3nnco3)c3ccccc3n2)cc(OC)c1OC	none
CC(=O)c1ccc(C(=O)N2CCCC(CCC(=O)N(C)CCc3ccccn3)C2)s1 (centres undefined)	none
COc1cccc2cc(C(=O)OC3CCN(C)CC3)c(=O)oc12	HSF1 inh -68
O=C(O)c1ccc(-n2c(-c3cc(C4CC4)[nH]n3)n[nH]c2=S)cc1	DAX1 inh 4.6
Cc1cc(O)c(C(=O)/C=C/c2ccccc2)c(=O)o1	none (no result: AHR act)
CC(=O)Nc1ccc(NCc2cccs2)cc1	DAX1 inh 4.3
COc1ccc(C(C)=O)cc1CSc1nnc(Nc2c(C)cccc2C)s1	DAX1 inh 4.6
Cc1cccn2c(=O)c3cc(S(=O)(=O)c4ccc(F)cc4)c(=N)n(Cc4ccco4)c3nc12	HSF-1 act 98
O=C(NCCC(=O)N1CCC2(CC1)NCCc1[nH]cnc12)c1ccc(Br)cc1	none
Cc1cccc(NC(=O)c2ccc(COc3cccc4ccccc34)o2)n1	AHR act 71
CCOc1ccc(-c2cn(-c3ccc(OC)cc3)c(SC)n2)cc1	HSF-1 act 62
O=C(c1cnn(C(=O)COc2ccc(Cl)cc2)c1)c1ccccc1O	none
Cc1ccc(S(=O)(=O)Nc2ccc3c(c2)CC(=O)N([C@H](C)CO)C[C@@H](C)[C@H](CN(C)S(=O)(=O)c2ccccc2)O3)cc1	none (no result: HSF-1 act, HSF1 inh)
Cc1ccc(O)c(C(=O)CC(=O)c2ccccc2Cl)c1	DAX1 inh 5.3
COc1cccc(/C=N/Nc2snc(SC)c2C#N)c1O	none
COc1ccc(-n2c(SCC(=O)Nc3ccc(C(N)=O)cc3)nc3ccccc3c2=O)cc1OC	HSF-1 act 60
COC/C=C/C1=CC2=CC(=O)C(C)(OC(=O)c3cnc4ccccc4n3)C(=O)C2=CN1CCCCO (centres undefined)	DAX1 inh 4.2
N#Cc1ccccc1NC(=O)c1ccccc1OCC(=O)Nc1ccc2c(c1)oc1ccccc12	none
CC(C)(C)OC(=O)N[C@@H](Cc1ccccc1)c1nnc(S(=O)(=O)Cc2ccccc2)o1	none (no result: FXN GAA850 act, DAX1 inh, HSF-1 act, HSF1 inh)
N#CCc1nn(-c2ccc(Cl)cc2)c(N)c1C#N	AHR act 64
N#CC1=C(N)Oc2cc(N)ccc2C1c1ccsc1 (centres undefined)	AHR act 84
Cc1cnccc1CN(C)Cc1cn(C)nc1-c1cccc(Cl)c1	AHR act 67.0
CCn1nc(C(=O)Nc2nc3ccccc3[nH]2)c2ccccc2c1=O	none
CCOC(=O)C1(C)CCN1C(=O)c1cc(C)oc1C (centres undefined)	none (no result: DAX1 inh, AHR act, HSF-1 act, HSF1 inh)
Cc1c(C(=O)O)cc(C(C)(C)C)n1CCSCCO	DAX1 inh 6.8
CCOCc1nnc(NC(=O)c2ccc3c(c2)OCO3)s1	AHR act 122
O=C(CCl)N1CCCC1c1ccc2c(c1)OCCO2 (centres undefined)	HSF1 inh -63
COCCNC(=O)CSc1ccccc1C(=O)NCC1CCCCC1	DAX1 inh 6.6
Cn1ncc([N+](=O)[O-])c1C(=O)Nc1ccc(-c2ccccc2)cc1	AHR act 73
COc1cc(N/N=C/c2ccccc2O)ncn1	HSF-1 act 65
CC(=O)c1sc(NC(=O)c2oc3ccc(F)cc3c2C)nc1C	none (no result: HSF-1 act, HSF1 inh)
CCc1ccccc1NC(=O)C(Cc1ccccc1)c1nn[nH]n1 (centres undefined)	none
O=C(NNC(=O)c1ccc(Br)s1)c1cccc(Cl)c1	none (no result: HSF-1 act, HSF1 inh)
O=c1[nH]c2ccccc2nc1-c1ccc(Cl)cc1	AHR act 76, HSF-1 act 59
Cc1ccc(C(=O)N/N=c2\oc3ccccc3cc2C(N)=O)cc1	none
CC(Nc1nc(N2CCCCC2)nc2ccccc12)c1ccccc1 (centres undefined)	none
O=C(CC1C(=O)OCN1C(=O)OCc1ccccc1)OCC(=O)c1ccccc1 (centres undefined)	DAX1 inh 4.9
Cc1cc(N)n(-c2nc(-c3cccnc3)nc3ccccc23)n1	AHR act 61
CC(OC(=O)c1ccc(OCC2CCCO2)cc1)C(=O)N(C)Cc1ccccc1 (centres undefined)	none
CN(Cc1cn(-c2ccccc2)nc1-c1ccc2c(c1)OCO2)Cc1nccn1C	AHR act 48
Cc1ccc2c(c1)sc1nc(=O)n(-c3cccc(Cl)c3)c(=O)n12	none
CCS(=O)(=O)N1Cc2ccccc2CC1C(=O)Nc1nc2ccccc2s1 (centres undefined)	HSF1 inh -61
COc1ccccc1NC(=O)c1cc(C)nc2ccccc12	AHR act 74
CC(C)c1ccc(NC(=O)C2CC3CCC2C3)cc1 (centres undefined)	DAX1 inh 6.0
c1cncc(-c2nc(N3CCOCC3)c3ccccc3n2)c1	AHR act 78
Cc1ccc(N2CC(C(=O)Nc3nnc(SCc4ccccn4)s3)CC2=O)cc1 (centres undefined)	none
Cc1noc(C)c1-c1ccc(C(=O)NCCN2CCOCC2)c2occc12	none (no result: DAX1 inh, AHR act, HSF-1 act, HSF1 inh)
CC1=C(O)C(=O)C(c2c(C)cc(C)c(Br)c2C)=C(O)C1=O	none (no result: AHR act, HSF-1 act, HSF1 inh)
CCC(C(=O)N1CCN(Cc2ccc3c(c2)OCO3)CC1)n1c(=O)[nH]c2ccccc2c1=O (centres undefined)	none
Cc1ccc(SC(CC(=O)c2ccc(F)cc2)C(=O)O)cc1 (centres undefined)	none
O=C(c1cc(F)ccc1F)C1CCCN(Cc2cccn2-c2ccccn2)C1 (centres undefined)	none
COC(=O)c1c(C)[nH]c(O)c1C=Nc1ccc(Oc2ccccc2)cc1	none
COc1c(OC(C)=O)ccc(/C=C/c2ccc3ccccc3n2)c1[N+](=O)[O-]	HSF-1 act 64.7
CC(Nc1c[nH]c(=O)[nH]c1=O)c1ccccc1 (centres undefined)	none (no result: AHR act)
CC(=O)c1ccc(NC(=O)CN2c3cccc4cccc(c34)S2(=O)=O)cc1	DAX1 inh 6.0 (no result: HSF-1 act, HSF1 inh)
O=C(Cc1cccc(NC(=O)C2CCN(C(=O)C3CCCCC3)CC2)c1)Nc1cccc(C(=O)N2CCCC2)c1	none (no result: HSF-1 act, HSF1 inh)
Cc1cccc(N/C=C/c2onc(C)c2[N+](=O)[O-])c1	none
COc1cc(NC(=S)NC(=O)C(C)C)ccc1NC(=O)c1cc2ccccc2o1	none
Cn1c(CCN2CCN(c3ccc(F)cc3)CC2)nc2cc(NC(=O)c3ccco3)ccc21	none
O=C(Nc1ccc(Cl)c(-c2nc3ccccc3[nH]2)c1)c1cccnc1	AHR act 52
CCOc1ccc(Br)cc1C(=O)N/N=C/c1c[nH]c2ccccc12	AHR act 47
O=S(=O)(Nc1ccc(C(O)(C(F)(F)F)C(F)(F)F)cc1)c1cccc2cccnc12	none (no result: DAX1 inh, AHR act, HSF-1 act, HSF1 inh)
CCN1C(=O)S/C(=C/c2ccc(Sc3nc4ccccc4[nH]3)o2)C1=O	HSF-1 act 58
CC(=O)Nc1ccc(S(=O)(=O)Nc2nc3ccccc3nc2Nc2cccc(O)c2)cc1	none
O=C(Nc1ccc2c(c1)C(=O)NC2=O)c1ccc(S(=O)(=O)N2CCCC2)cc1	none
O=C(O)COc1ccccc1/C=N/NC(=O)c1cc(-c2ccc(Cl)cc2)nc2ccccc12	AHR act 64
Cn1c(=NC(=O)C(C)(C)C)sc2cccc(F)c21	DAX1 inh 4.3
Cc1cc(O)c(C(=O)/C=C/c2ccc(C(C)C)cc2)c(=O)o1	DAX1 inh 5.7 (no result: AHR act)
Cc1cc(C)c2c(N)c(C(=O)c3cccc(Cl)c3)sc2n1	AHR act 48

Source: PubChem BioAssay (several laboratories)
